PubChem BioAssay (NCATS)
Records with an inconclusive call do not appear. Where a call stands in place of a potency, no number is given. The source made the active and inactive calls. Calls come from the whole dose curve; as a rule, active = well fitted inhibition curve with a large enough effect; inconclusive = small, poorly fitted or top-dose-only effect; inactive = flat fitted curve, though single readings scatter.

Each compound was assayed against Glutathione peroxidase 1 (Homo sapiens) (UniProt P07203) (assay: Primary qHTS Assay for Inhibitors of Recombinant Selenoprotein Glutathione Peroxidase 1 (GPX1) (AID 1845191; note: nearly all actives have a fitted effect of over 65% in size)). Details: recombinant GPX1, GR-coupled NADPH fluorescence, 15 min; series mostly up to 48.8 µM.
Method in brief: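 GR-coupled assay: compounds preincubated 30 min at room temperature with GPX1, then reaction started with CHP; final 10 nM GPX1, 1 mM GSH, 0.5 mM CHP, 0.5 mM NADPH, 100 nM GR, 0.01% BSA, pH 7.5 Tris buffer. NADPH fluorescence (340/450 nm) read at 0 and 15 min.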

Glutathione peroxidase 1 (Homo sapiens), sequence (P07203 whole entry, looked up): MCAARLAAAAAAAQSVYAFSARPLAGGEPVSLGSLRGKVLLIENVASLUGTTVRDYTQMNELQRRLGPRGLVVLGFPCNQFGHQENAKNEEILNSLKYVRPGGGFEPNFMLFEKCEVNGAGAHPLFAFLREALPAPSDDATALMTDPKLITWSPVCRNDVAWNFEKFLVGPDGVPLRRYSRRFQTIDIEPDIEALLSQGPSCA

Row | Compound | Potency
1 | CC[N+](CC)(CC)CCOc1cccc(OCC[N+](CC)(CC)CC)c1OCC[N+](CC)(CC)CC | inactive
2 | Clc1ccc2nsnc2c1NC1=NCCN1 | inactive
3 | CC12CC3CC(C)(C1)CC(N)(C3)C2 | inactive
4 | COc1ccc(CCN(C)CCCC(C#N)(c2ccc(OC)c(OC)c2)C(C)C)cc1OC (stereo not drawn) | inactive
5 | Cc1cc(C(C)(C)C)cc(C)c1CC1=NCCN1 | inactive
6 | Clc1ccccc1C(c1ccccc1)(c1ccccc1)n1ccnc1 | inactive
7 | COC(=O)Nc1nc2ccc(C(=O)c3cccs3)cc2[nH]1 | inactive
8 | CC(COc1ccccc1)N(CCCl)Cc1ccccc1 (stereo not drawn) | inactive
9 | Clc1ccc(C(c2ccccc2Cl)C(Cl)Cl)cc1 (stereo not drawn) | inactive
10 | Cc1cnc(C(=O)NCCc2ccc(S(=O)(=O)NC(=O)NC3CCCCC3)cc2)cn1 | inactive
11 | COc1cc2nc(N(C)CCCNC(=O)C3CCCO3)nc(N)c2cc1OC (stereo not drawn) | inactive
12 | CC(C)NCC(O)c1ccc(O)c(O)c1 (stereo not drawn) | inactive
13 | CC(C)C(=O)Nc1ccc([N+](=O)[O-])c(C(F)(F)F)c1 | inactive
14 | CCOC(=O)Nc1ccc(NCc2ccc(F)cc2)nc1N | inactive
15 | O=C(c1ccc(OCCN2CCCCC2)cc1)c1c(-c2ccc(O)cc2)sc2cc(O)ccc12 | inactive
16 | CN(Cc1cnc2nc(N)nc(N)c2n1)c1ccc(C(=O)N[C@@H](CCC(=O)O)C(=O)O)cc1 | inactive
17 | Cc1ccccc1N1C(=O)c2cc(S(N)(=O)=O)c(Cl)cc2NC1C (stereo not drawn) | inactive

Row | Compound | Potency
18 | C[C@@H]1CC(=O)NN=C1c1ccc(NN=C(C#N)C#N)cc1 | inactive
19 | Cn1c(=O)c2[nH]cnc2n(C)c1=O | inactive
20 | COc1ccc2[nH]cc(CCNC(C)=O)c2c1 | inactive
21 | COc1ccc2c(c1)c(CC(=O)O)c(C)n2C(=O)c1ccc(Cl)cc1 | inactive
22 | CN1CCN(CCCN2c3ccccc3Sc3ccc(Cl)cc32)CC1 | inactive
23 | CS(=O)(=O)CCNCc1ccc(-c2ccc3ncnc(Nc4ccc(OCc5cccc(F)c5)c(Cl)c4)c3c2)o1 | inactive
24 | O=c1c(-c2ccc(O)cc2)coc2cc(O)cc(O)c12 | inactive
25 | C[C@](N)(Cc1ccc(O)c(O)c1)C(=O)O | inactive
26 | O=C(C1CCCCC1)N1CC(=O)N2CCc3ccccc3C2C1 (stereo not drawn) | inactive
27 | NCCS(=O)(=O)O | inactive
28 | Cn1cnc2c1c(=O)[nH]c(=O)n2C | inactive
29 | NCCc1cnc[nH]1 | inactive
30 | NCCCCCC(=O)O | inactive
31 | CC1(CN2CCC(n3c(=O)[nH]c4ccccc43)CC2)OCc2ccccc2-n2cccc21 (stereo not drawn) | inactive
32 | CCC1(c2ccccc2)C(=O)NCNC1=O | inactive
33 | CN(C)CCOC(c1ccccc1)c1ccccc1 | inactive
